Data published in PubChem BioAssay (NCATS).
Records with an inconclusive call do not appear. Calls of active or inactive are those of the source. Calls come from the whole dose curve; as a rule, active = well fitted curve in the direction sought with a large enough effect; inconclusive = small, poorly fitted or top-dose-only effect, or another doubt; inactive = no such curve, though single readings can be large; an effect the other way counts as inactive or inconclusive.

Legend:
[1] = molecular target: Cellular tumor antigen p53 (Homo sapiens) (UniProt P04637); experiment: Primary qHTS for small molecule compounds that upregulate eGFP-tagged delta133p53alpha (in N-terminal) cells. (AID 2060322); conditions: NCI-H358 eGFP-delta133p53alpha fluorescence, 24 h; activation: active compounds read high; note: nearly all actives have a fitted effect of over 75% in size; note: potency is the fitted concentration of half-maximal effect;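 for activation: cells pre-induced with doxycycline then dosed without doxycycline; series mostly up to about 56 µM; 0% = DMSO vehicle and 100% = reference activator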
How it was run: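 NCI-H358 cells pre-induced 24 h with 10 ng/ml doxycycline for eGFP-delta133p53alpha, plated dox-free and exposed 24 h at 37C to titrated compounds. Fixed, Hoechst-stained; gated GFP peak intensity by laser scanning cytometry, normalized to DMSO (0%) and 57.5 uM 5-azacytidine (100%).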

[2] = molecular target: Aldehyde dehydrogenase, mitochondrial (Homo sapiens) (UniProt P05091); experiment: qHTS for Inhibitors of the Aldehyde Dehydrogenase Family (ALDH2) Primary screen (AID 2061308);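 note: plate controls were vehicle for no effect and reference inhibitor for full effect; nearly all actives have a fitted effect of over 55% in size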
[3] = molecular target: Retinaldehyde dehydrogenase 3 (Homo sapiens) (UniProt P47895); experiment: qHTS for Inhibitors of the Aldehyde Dehydrogenase Family (ALDH1A3) Validation screen (AID 2061312); note: nearly all actives have a fitted effect of over 45% in size; note: potency is the fitted concentration of half-maximal effect
[4] = molecular target: Retinaldehyde dehydrogenase 3 (Homo sapiens) (UniProt P47895); experiment: qHTS for Inhibitors of the Aldehyde Dehydrogenase Family (ALDH1A3) Primary screen (AID 2061315);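 note: plate controls were DMSO vehicle for no effect and reference inhibitor for full effect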

Cellular tumor antigen p53 (Homo sapiens), sequence (P04637 whole entry, looked up): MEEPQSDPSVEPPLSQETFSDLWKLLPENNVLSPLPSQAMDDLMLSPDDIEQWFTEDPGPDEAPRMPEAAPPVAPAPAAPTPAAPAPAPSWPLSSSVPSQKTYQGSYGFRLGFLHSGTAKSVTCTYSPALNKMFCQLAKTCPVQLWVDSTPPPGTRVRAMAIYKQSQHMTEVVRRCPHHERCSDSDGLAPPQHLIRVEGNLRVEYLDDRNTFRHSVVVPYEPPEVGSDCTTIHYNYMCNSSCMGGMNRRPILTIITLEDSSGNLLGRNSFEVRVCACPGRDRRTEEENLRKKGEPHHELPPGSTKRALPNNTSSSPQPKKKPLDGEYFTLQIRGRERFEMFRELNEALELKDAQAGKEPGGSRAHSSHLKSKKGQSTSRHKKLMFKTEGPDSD

C(#Cc1cccc(CN2CCOCC2)c1)CCN1CCCCC1
inactive: activation [1] -4.3% | Potency [2] | Potency [4]
active: Potency [3] 20 µM

COc1cccc(OC)c1-c1nc(C(=O)N[C@@H](CC(C)C)C(=O)O)cn1-c1ccnc2cc(Cl)ccc12
inactive: activation [1] -8.59% | Potency [2] | Potency [3] | Potency [4]

O=C(NCC1(c2nc(-c3ccccc3)cs2)CCOCC1)c1cccc(-c2noc(C(F)(F)F)n2)c1
inactive: activation [1] 1.43% | Potency [2] | Potency [3] | Potency [4]

O=C(c1cc(Cc2n[nH]c(=O)c3ccccc23)ccc1F)N1CCCNCC1
inactive: activation [1] -4.3% | Potency [2] | Potency [3] | Potency [4]

O=C(CCCCC1CCCCC1)N1CCC(c2cnc[nH]2)CC1
inactive: activation [1] -1.91% | Potency [2] | Potency [3] | Potency [4]

CS(=O)(=O)NCC1CCC(Nc2nc3c(s2)CCSc2ccccc2-3)CC1 (centres undefined)
inactive: activation [1] -6.21% | Potency [2] | Potency [3] | Potency [4]

CCn1c(=O)n([C@H]2CCCN(c3nccc(-c4cc5ccccc5o4)n3)C2)c2ccccc21
inactive: activation [1] -7.16% | Potency [2] | Potency [3] | Potency [4]

O=C(NCc1ccc(F)cc1)C(=O)c1c[nH]c2ccccc12
inactive: activation [1] 5.73% | Potency [2] | Potency [3] | Potency [4]

CCc1cnc(N2CCC(c3nc(COc4ccc(-n5cnnn5)cc4)cs3)CC2)nc1
inactive: activation [1] 2.86% | Potency [2] | Potency [3] | Potency [4]

COc1cc2nc(C3CC3)nc(N3CCN(c4ccccc4OC)CC3)c2cc1OC
inactive: Potency [2] | Potency [3] | Potency [4]
active: Potency [1] 16.9 µM

C=C1CCN([C@H](C)[C@](O)(Cn2cncn2)c2ccc(F)cc2F)CC1
inactive: activation [1] -19.1% | Potency [2] | Potency [3] | Potency [4]

COc1cc(NC(=O)c2cc(C3CC3)on2)c(OC)cc1Cl
inactive: activation [1] -12.4% | Potency [2] | Potency [3] | Potency [4]

CCOC(=O)CCC(=O)O[C@H]1[C@H](O[C@@H]2[C@@H](C)[C@H](O[C@H]3C[C@@](C)(OC)[C@@H](O)[C@H](C)O3)[C@@H](C)C(=O)O[C@H](CC)[C@@](C)(O)[C@H](O)[C@@H](C)C(=O)[C@H](C)CC2(C)O)O[C@H](C)C[C@@H]1N(C)C (some centres undefined)
inactive: activation [1] 9.55% | Potency [2] | Potency [3] | Potency [4]

CON(C)C(=O)[C@H](O)[C@H](Cc1ccccc1)NC(=O)c1cc2cc(Cl)ccc2[nH]1
inactive: activation [1] -8.59% | Potency [2] | Potency [3] | Potency [4]

c1ccc(-c2ncc(CN3CCN(c4ncccn4)CC3)[nH]2)cc1
inactive: activation [1] -2.39% | Potency [2] | Potency [3] | Potency [4]

Nc1nc(CC(=O)Nc2ccc(CCNCC(O)c3ccccc3)cc2)cs1 (centres undefined)
inactive: activation [1] -11% | Potency [2] | Potency [3] | Potency [4]

COc1cc(Br)c(S(=O)(=O)Nc2ccc(Cl)c(O[C@@H]3CCN(C)C3)c2)cc1OC
inactive: activation [1] 21.5% | Potency [2] | Potency [3] | Potency [4]

COc1ccc([C@H](Cc2ccncc2)c2ccccc2)cc1OC1CCCC1
inactive: activation [1] -2.86% | Potency [2] | Potency [3] | Potency [4]

CCc1cc2c(=O)c(-c3nc4ccccc4s3)coc2c(CN2CCCCC2)c1O
inactive: activation [1] 0.955% | Potency [2] | Potency [3] | Potency [4]

Cn1cc(S(=O)(=O)c2ccc(Cl)cc2)c2cccc(N3CCNCC3)c21
inactive: activation [1] 3.34% | Potency [2] | Potency [3] | Potency [4]

COc1cc2c(cc1OC)-c1[nH]nc(Nc3cccc(F)c3)c1C2
inactive: activation [1] 6.68% | Potency [2] | Potency [3] | Potency [4]

CCCCCCOC(=O)/N=C(\N)c1ccc(NCc2nc3cc(C(=O)N(CCC(=O)OCC)c4ccccn4)ccc3n2C)cc1
inactive: activation [1] -0.955% | Potency [2] | Potency [3] | Potency [4]

CCCCC(=O)N1c2ccccc2NC2=C(C(=O)CCC2)C1c1ccccc1Cl (centres undefined)
inactive: activation [1] -4.77% | Potency [2] | Potency [3] | Potency [4]

COc1ccccc1Oc1ccc(N(Cc2cccnc2)S(=O)(=O)CC(F)(F)F)cc1
inactive: activation [1] -6.21% | Potency [2] | Potency [3] | Potency [4]

CC(C)[C@@H](C)/C=C/[C@@H](C)[C@H]1CC[C@H]2C3=CC=C4C[C@@H](O)CC[C@]4(C)[C@H]3CC[C@]12C
inactive: activation [1] 14.3% | Potency [2] | Potency [3] | Potency [4]

CO[C@H]1C=CO[C@@]2(C)Oc3c(C)c(O)c4c(O)c(c5c(c4c3C2=O)NC2(CCN(CC(C)C)CC2)N=5)=NC(=O)C(C)=CC=C[C@H](C)[C@H](O)[C@@H](C)[C@@H](O)[C@@H](C)[C@H](OC(C)=O)[C@H]1C
inactive: activation [1] 0.549% | Potency [2] | Potency [3] | Potency [4]
